Assay results published in PubChem BioAssay AID720707 (National Center for Advancing Translational Sciences (NCATS), 2013).
The campaign covered roughly 360,000 compounds. About 270 (0.075%) were called active. Calls follow the shape of the dose curve; as a rule, active = well fitted activation curve with a large enough effect; inconclusive = small, poorly fitted or top-dose-only effect; inactive = no such curve, though single readings can be large or run the other way. This excerpt belongs to a sample that is enriched for actives.

Molecular target: Rap guanine nucleotide exchange factor 3 (Homo sapiens) (UniProt O95398)
Test: qHTS for Agonist of cAMP-regulated guanine nucleotide exchange factor 3 (EPAC1): primary screen; also: nearly all actives have a fitted effect of over 60% in size
Settings: biochemical assay; series mostly up to 154 µM; activation: at the top concentration
From the text: In multi-cellular eukaryotic organisms, the effects of cAMP are transduced by two ubiquitously-expressed intracellular cAMP receptors, the classic protein kinase A/cAMP-dependent protein kinase (PKA/cAPK) and the more recently discovered exchange protein directly activated by cAMP/cAMP-regulated guanine nucleotide exchange factor (EPAC/cAMP-GEF). Both PKA and EPAC are ubiquitously expressed in all tissues, and an increase in intracellular cAMP levels will lead to the activation of both PKA and EPAC. Therefore, careful dissections of the individual role and relative contribution of EPAC and PKA within the overall cAMP signaling in various model systems are critical for further elucidating the mechanism of cAMP signaling. To date no EPAC-specific antagonists and agonist, as well as isoform-specific agonists have been reported, and developing EPAC-specific pharmacological probes to determine the physiological functions that EPAC play in the overall cAMP-mediated signaling remains a major challenge within the research field. Furthermore, identified regulators of EPAC may lead to new mechanism-based therapeutic strategies specifically targeting the EPAC / cAMP-signaling components as EPAC has been implicated to play important roles in major human pathological conditions such as diabetes, heart disease, and cancer.
This qHTS will be used to screen the Molecular Libraries Small Molecule Repository (MLSMR) as a concentration-titration series using the NCGC unique quantitative screening (qHTS) platform to find activators for EPAC1. In addition, this assay will also be used as a counterscreen for the EPAC2 qHTS. This fluorescent based assay is developed and validated for EPAC1 that measures exchange using EPAC effector Rap1 complex with BODIPY-GDP, a GDP analog with a tethered fluorophores. Activators are identified by monitoring the change in fluorescence signal as the exchanged free BODIPY-GDP has a reduced fluorescence compared to Rap1-bound BODIPY-GDP. Increase in signal (activation) is the desired outcome for the EPAC1 agonist while no activity in this assay is desired for the EPAC2 agonist counterscreen.
[1] de Rooij, J., Zwartkruis, F. J., Verheijen, M. H., Cool, R. H., Nijman, S. M., Wittinghofer, A., and Bos, J.L. (1998) Nature 396, 474-477
NIH Chemical Genomics Center [NCGC]
NIH Molecular Libraries Probe Centers Network [MLPCN]
Assay Submitter (PI): Xiaodong Cheng, The University of Texas Medical Branch
Briefly, three uL of reagents (100 nM EPAC1, 250 nM RAP1B-BODIPY-GDP, 50 uM GDP) were dispensed into a 1536-well Greiner black solid-bottom medium binding assay plate. Controls and test compounds (23 nL) were transferred to the plate via a Kalypsys pin tool equipped with a 1536-pin array. The plates were centrifuged at 1,000 rpm for 15 seconds followed by 5 minute incubation at room temperature. The assay plates were read at 5 minute intervals for 30 minutes in the ViewLux plate reader using 480nm excitation and 540nm emission filters. The results were normalized to the agonist positive control of 6.5 mM cAMP.
Potency is read from the fitted curve at half-maximal effect.

Chain of Rap guanine nucleotide exchange factor 3 (Homo sapiens) (O95398 whole entry, looked up): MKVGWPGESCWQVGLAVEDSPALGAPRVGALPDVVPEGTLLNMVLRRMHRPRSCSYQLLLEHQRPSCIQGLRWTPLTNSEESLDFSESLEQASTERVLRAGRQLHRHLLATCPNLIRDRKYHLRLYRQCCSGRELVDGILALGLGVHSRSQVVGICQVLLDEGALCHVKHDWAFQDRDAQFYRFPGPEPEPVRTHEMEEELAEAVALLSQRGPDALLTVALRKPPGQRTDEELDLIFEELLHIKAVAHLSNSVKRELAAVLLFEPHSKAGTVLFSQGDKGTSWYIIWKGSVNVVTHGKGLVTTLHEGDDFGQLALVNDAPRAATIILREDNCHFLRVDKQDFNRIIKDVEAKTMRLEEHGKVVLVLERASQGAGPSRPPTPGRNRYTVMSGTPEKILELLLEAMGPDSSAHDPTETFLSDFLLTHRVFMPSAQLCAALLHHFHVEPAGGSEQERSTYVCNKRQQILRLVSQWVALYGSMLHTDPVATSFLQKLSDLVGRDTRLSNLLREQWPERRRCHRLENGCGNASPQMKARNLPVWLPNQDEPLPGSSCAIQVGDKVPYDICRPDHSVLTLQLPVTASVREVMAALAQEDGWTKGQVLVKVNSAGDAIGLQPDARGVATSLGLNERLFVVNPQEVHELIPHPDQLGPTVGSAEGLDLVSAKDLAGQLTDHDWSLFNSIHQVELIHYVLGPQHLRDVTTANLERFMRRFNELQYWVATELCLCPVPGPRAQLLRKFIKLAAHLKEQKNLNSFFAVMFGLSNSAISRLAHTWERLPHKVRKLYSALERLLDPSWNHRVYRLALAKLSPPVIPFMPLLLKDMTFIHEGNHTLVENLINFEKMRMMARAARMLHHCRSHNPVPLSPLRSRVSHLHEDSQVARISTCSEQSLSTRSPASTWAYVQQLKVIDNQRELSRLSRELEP

activation, inactive:
O=C(NC(=S)Nc1ccc(Br)cc1F)C1CCCCC1 7.55%
Cc1cccc(-c2nc(CS(=O)CC(=O)NC(C)CCc3ccccc3)c(C)o2)c1 (stereo not drawn) 4.27%
Cc1ccsc1CNn1cnnc1SCc1ccccc1F 10.8%
CCOC(=O)c1ccccc1NC(=O)COC(=O)CCC(=O)N1CCOCC1 3.89%
COc1ccc(-n2c(SCC(=O)Nc3ccc4c(c3)OCO4)nnc2C(C)N2CCCCC2)cc1 (stereo not drawn) 6.7%
O=c1cccc(-c2ccc(Br)cc2)o1 1.51%
O=C(O)c1cccnc1NC1CCCC1 8.94%
O=C1c2cccnc2C(Nc2ccc(S(=O)(=O)N3CCCCCC3)cc2)N1Cc1ccccc1 (stereo not drawn) 9.65%
O=C(O)CCCCCCCCCC[n+]1ccccc1 1.29%
COC(=O)C(Cc1c[nH]c2ccccc12)NC(=O)CCNC(=O)c1ccco1 (stereo not drawn) -7.71%
Cn1c(=O)[nH]c(=O)c2c1nc(N(CCO)Cc1ccccc1)n2Cc1ccccc1Cl -2.01%
Cc1ccc(-c2nc(C)sc2CC(=O)OCC(=O)Nc2c(F)cccc2F)cc1 10.9%
COc1ccccc1NC(=O)CSc1nnc(CNC(=O)c2ccccc2F)o1 -8.7%
CC[C@H](C)C(=O)N[C@H]1CCCN1C(=O)/C=C/c1ccccc1 4.71%
O=C(C1CCN(c2nnc(-n3cccc3)s2)CC1)N1CCc2ccccc2C1 -1.95%
Cc1ccccc1-n1cc(CNC(=O)C2CCC(=O)N(C3CC3)C2)cn1 (stereo not drawn) 3.43%
CCCCNC(=O)N1CCCC(N(C)CCc2ccc(OC)c(OC)c2)C1 (stereo not drawn) -9.76%
C=CCN(CC=C)C(=O)COC(=O)c1n[nH]c2ccccc12 6.61%
O=S(=O)(c1ccccc1)c1nc(Cc2ccccc2)oc1N1CCOCC1 -0.0652%
CO/N=C/c1cn(-c2ccc(Cl)cc2)nn1 6.91%
COc1cc(NS(=O)(=O)c2ccc(N/C=C(\C=O)c3nc4cc(Cl)ccc4o3)cc2)nc(OC)n1 -5.9%
Cc1ccccc1NC(=O)C1CCCN(C(=O)NCc2ccccc2)C1 (stereo not drawn) -0.75%
COC(=O)C(C(=O)Nc1cccc(C)n1)C1CCCCCC1 (stereo not drawn) 2.99%
O=C(CSc1nnc2c(n1)[nH]c1ccccc12)NC1CCCCC1 5.6%
CCn1cc(CN2CCN(CC(C)(C)C)C(CCO)C2)c2ccccc21 (stereo not drawn) -3.98%
CC(=O)Oc1ccc(Cn2c(C)c(C(=O)NCc3ccc(C#N)cc3)sc2=O)cc1 4.44%
O=C1CCCN2N=C(SCC(=O)Nc3ccc(Br)cc3)SC2=N1 17.5%
CC(=O)NC(C)(C)C1CC=C(C)/C(=N\O)C1 (stereo not drawn) 1.89%
CS(=O)(=O)N1CCc2cc(C(=O)Nc3ccccc3Br)ccc21 4.31%
Cc1ccsc1C(=O)N[C@@H](C)c1nnc2ccccn12 2.04%
COC(=O)CN(c1cccc(C(C)=O)c1)S(C)(=O)=O 2.68%
O=C(C1=C(O)C(=O)N(CCOCCO)C1c1ccccn1)c1cccs1 (stereo not drawn) 1.34%
Cc1ccsc1-c1nc(CSCC(=O)NCCN2CCCC2)c(C)o1 8.65%
O=C(NCCC1CCCCN1S(=O)(=O)c1ccccc1)C(=O)NCC1CCCO1 (stereo not drawn) -5.17%
CC(=O)Nc1ccc(S(=O)(=O)N(C)CC(=O)NCCC2=CCCCC2)cc1 -4.75%
COC(=O)[C@@]1(C)[C@H]2C(=O)N(Cc3ccccc3)C(=O)[C@H]2[C@H]2CN=C(SCC3CC3)N21 -7.77%
Cc1cc(C)n2nc(C(=O)N(C)C(c3ccccc3)c3ccccc3)nc2n1 -4.38%
Cc1ccc(CCNC(=O)C2CCN(S(=O)(=O)N3CCCC3)CC2)cc1 -0.549%
Cc1ccc2c(c1)N(CC(=O)N1CCC(O)CC1)C(=O)CO2 4.96%
COc1ccc(-c2cc(NC=O)c3ncc(-c4ccccc4)n3c2)cc1OC 9.19%
CCN1C(=NCc2ccc(OC)cc2)N[C@@H](CCc2ccccc2)[C@H](C(=O)NCc2ccc(OC)cc2)[C@H]1C -8.48%
Cc1ccc(C)c(S(=O)(=O)N2CCCOC2CNC(=O)C(=O)NC2CCCCC2)c1 (stereo not drawn) -11%
COCC1CCCCN1C(=O)c1cc(COc2ccc(C)c(C)c2)on1 (stereo not drawn) -12.2%
CCCC(=O)OCC(=O)Nc1cc(Cl)ccc1[N+](=O)[O-] 2.31%
Cc1cc([N+](=O)[O-])nn1CC(=O)Nc1ccc(Cc2ccncc2)cc1 -0.234%
Cc1cc(NC(=O)CN2C(=O)NC(C)(CCc3ccccc3)C2=O)no1 (stereo not drawn) 3.5%
NS(=O)(=O)c1ccc(N=Cc2ccc(Br)s2)cc1 5.66%
O=c1c2ccccc2ccc2ccc(P(=O)(O)O)cc12 -18%
CCOC(=O)c1cc(-c2ccc(F)cc2)n(CC(=O)NCc2ccccn2)c1C -10.1%
Cc1ccc(OCC(=O)Nc2ccccc2Sc2ccc(Cl)cc2)c([N+](=O)[O-])n1 21.3%
CCOC(=O)C1CCN(C(=O)CSc2cc(=O)n(C)c3ccccc23)CC1 0%
CCCn1c(C)cc(/C=C(\C#N)C(=O)OCC(=O)N(C)c2c(N)n(Cc3ccccc3)c(=O)[nH]c2=O)c1C 5.74%
COc1ccc([N+](=O)[O-])cc1NC(=O)C(C)OC(=O)C1c2ccccc2Oc2ccccc21 (stereo not drawn) 5.45%
COc1cc(C(=O)NCC(c2ccco2)N2CCCC2)ccc1OCc1ccccc1 (stereo not drawn) 5.29%
CSc1nnc2c(n1)OC(c1ccsc1)N(C(C)=O)c1ccccc1-2 (stereo not drawn) -0.63%
NC(=O)c1ccsc1NC(=O)COC(=O)COc1ccc(C=O)cc1 6.98%
COc1ccc2c3c1O[C@H]1C[C@@H](O)C=C[C@@]31CCN(C)C2 5.28%
NS(=O)(=O)c1cc(C(=O)OCC(=O)NNC(=O)c2ccccc2)ccc1Cl 9.9%
C=CCN1CCN(c2ccncc2S(=O)(=O)N2CCN(C)CC2)CC1 8.73%
Cc1ccc(S(=O)(=O)N2CCCCC2)cc1C(=O)N(C)CC(=O)Nc1cccc(F)c1 -1.63%
O=C(Nc1cc2c3c(c1)CC(=O)N3CCC2)c1ccccc1F -3.25%
COc1ccc(OC)c(NC(=O)c2cc(-c3cc(F)ccc3OCC3CCCO3)n[nH]2)c1 (stereo not drawn) -2.63%
C[C@@H]1CN([C@H](C)CO)C(=O)c2cc(NC(=O)NC3CCCCC3)ccc2O[C@H]1CN(C)S(C)(=O)=O -3.15%
CC(=O)c1ccc(N2CCN(S(=O)(=O)c3c(C)[nH]c(=O)[nH]c3=O)CC2)cc1 1.54%
CC(C)Oc1ccc(C(=O)NC(C)(C)CO)cc1 8.01%
CC(=O)Nc1ccc(S(=O)(=O)N2CCN(C(=O)c3ccccc3F)CC2)cc1 2.19%
O=C1CCC(C(=O)N2CCN(c3ccccc3Cl)CC2)CN1CC1CCCCC1 (stereo not drawn) -2.26%
COc1ccc(N2CCN(C(CNS(=O)(=O)c3ccc(C)cc3)c3ccccc3)CC2)cc1 (stereo not drawn) 8.4%
Cc1cc(NC(=O)/C=C/C(=O)N(c2ccccc2C)C(C(=O)NC2CCCC2)c2ccc(F)cc2)no1 (stereo not drawn) 15.6%
CN1CCN(Cc2nc3c(c(=O)n(C)c(=O)n3C)n2Cc2cccc3ccccc23)CC1 -10.8%
CCOc1ccc(NC(=O)C2CCN(C(=O)N3CCOc4ccccc43)CC2)cc1 -0.584%
COC(=O)c1ccccc1NC(=O)CSc1nc2c(c(=O)[nH]1)CCC2 5.97%
COC(=O)c1cc(NC(=O)CN2CCC(C(N)=O)(N3CCCCC3)CC2)cc(C(=O)OC)c1 5.47%
CCOC(=O)C1CCN(Cc2ccc(-c3ccccc3)cc2)CC1 12%
COc1cccc(N2CC(NC(=O)c3ccc4ccccc4c3)CC2=O)c1 (stereo not drawn) -10.4%
CC(C)N1CCC(=NNc2ccc([N+](=O)[O-])cc2S(=O)(=O)N2CCOCC2)CC1 4.79%
O=C(c1cnn2ccccc12)N1CCc2ccccc21 -2.29%
NC(=O)C1CCN(C(=O)c2ccc(-c3ccccc3)cc2)CC1 -6.39%
O=C(C[C@H]1CC[C@H]2[C@@H](COC[C@H](O)CN2C(=O)c2ccccn2)O1)N1CCN(c2ccccc2)CC1 -8.67%
CCOC(=O)[C@]12CCCC=C1N(Cc1ccc(Cl)cc1Cl)C(=O)[C@H](CC(=O)N1CCCCC1)C2 -4.78%
CC(NC(=O)CCC(=O)N1CCN(S(=O)(=O)c2ccc(Cl)cc2)CC1)c1ccccc1 (stereo not drawn) 4.86%
CC(=O)N[C@H]1[C@H]([C@H](O)[C@H](O)CO)OC(C(=O)O)=C[C@@H]1O -3.76%
CC1(C)CC(=O)c2c(n(S(=O)(=O)c3ccccc3)c3ccc(NS(=O)(=O)c4ccccc4)cc23)C1 2.81%
COc1ccc(NC(=O)NCCN2CCN(c3ccc(C)cc3)CC2)c(Cl)c1 -6.15%
O=C(COc1ccccc1)N1CCN=C1SCc1cccc(F)c1 -1.1%
O=C(O)Cc1csc(NC(=O)CSc2nnnn2-c2ccc(O)cc2)n1 -13.7%
O=C(NCc1ccco1)c1ccc(CS(=O)(=O)Cc2ccc(F)cc2)o1 3.97%
CC(C)Cc1ccc(S(=O)(=O)N2CCN(C(=O)c3ccco3)CC2)cc1 -8.05%
Cc1ccc(NC(=O)CCC(=O)N2CCC(c3ccccc3)=N2)cc1S(=O)(=O)N1CCCCC1 2.62%
CS(=O)(=O)/C(C#N)=C/c1cccn1S(=O)(=O)c1ccc([N+](=O)[O-])cc1 -9.53%
O=C(NCCc1ccco1)C(=O)NCCC1CCCCN1S(=O)(=O)c1ccccc1 (stereo not drawn) 1.6%
Cc1cccc(CC(=O)N2CCN=C2SCc2ccc([N+](=O)[O-])cc2)c1 4.91%
Cc1sc2ncn(CC(=O)NCCCC(=O)N(C)Cc3ccccc3)c(=O)c2c1C -8.88%
C[C@H]1CN([C@@H](C)CO)C(=O)CCCn2cc(nn2)CO[C@@H]1CN(C)S(=O)(=O)c1cccc(C#N)c1 1.15%
CN(C)c1ccc(C2Nc3ccccc3C(=O)N2NS(=O)(=O)c2ccccc2)cc1 (stereo not drawn) 12.9%
CC(=O)c1cccc(NC(=O)N2CCCC2C(=O)NCCC(C)C)c1 (stereo not drawn) 0.342%
Cc1ccc(NC(=O)CN(C)C(=O)COC(=O)c2nccnc2N)cc1 -4.92%

Potency, active:
CN1C(=O)c2cccc3c(N)ccc(c23)C1=O 126 µM
CCOC(=O)c1ccccc1NC(=O)COC(=O)C(Cc1c[nH]c2ccccc12)NC(C)=O (stereo not drawn) 112 µM
Cc1ccc(CNC(=O)c2cccc3c2C(=O)c2ccc(N4CCC(C)CC4)cc2S3(=O)=O)cc1 89.1 µM
Cc1cc2nc3c(=O)n(Cc4ccccc4)c(=O)[nH]c3nc2cc1N 100 µM
O=C(NCCC1CCCCN1S(=O)(=O)c1ccc(Cl)cc1)C(=O)NCc1ccco1 (stereo not drawn) 50.1 µM
CCN(CC)c1ccc2oc(=O)c(C)nc2c1 100 µM
